# From PubChem BioAssay (NCI)
# About 83,000 compounds went through this panel and 20% of them were active in at least one assay; those are over-represented in the sample as a whole.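 48-hour exposure, single concentration, 96-well plates; percent growth endpoint where 0 means no net growth. Active: below 10.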 Active and inactive are the calls of the source.
# System: SW-620 colon
# Test: NCI-60 one-dose screen, 48 h (100 = growth as untreated, 0 = no growth, -100 = all killed)
# Settings: 10 µM unless noted
row,Structure (SMILES),growth
1,O=S(=O)(c1ccc(NCSc2nc3ccccc3s2)cc1)c1ccc(NCSc2nc3ccccc3s2)cc1,100% (inactive)
2,COc1cc(/C=C2\CN(S(=O)(=O)c3ccc(C)cc3)C/C(=C\c3cc(CN4CCCC4)c(O)c(OC)c3)C2=O)cc(CN2CCCC2)c1O,-68.1% (active)
3,Cc1cccc(CN(Nc2ccccc2)c2ccccc2)n1,107% (inactive)
4,O=C(NS(=O)(=O)c1ccccc1)n1cc(-c2ccncc2)c(-c2cc(O)cc(Cl)c2)n1,123% (inactive)
5,CCCCN(CCC#N)C(N)=O,99.2% (inactive)
6,CCOC(=O)/C(=C/c1ccc([N+](=O)[O-])cc1)C(=O)c1ccccc1,6.12% (active)
7,N#Cc1c(-c2ccc(F)cc2)cc(-c2cccc(Cl)c2)[nH]c1=O,104% (inactive)
8,O=C(Nc1cccc(Cn2c(=O)[nH]c3ccc(Oc4ncccn4)cc3c2=O)c1)c1cccc(Cl)c1,83.3% (inactive)
9,O=C1c2c(c3c4cccnc4[nH]c3c3ccc4ccccc4c23)C(=O)N1O,21.2% (inactive)
10,COC(=O)c1nc(-c2ccccc2)oc1S(=O)(=O)N1CCN(c2ccc(OC)cc2)CC1,41.4% (inactive)
11,O=C1c2ccccc2-c2c1c1ccncc1c(=O)n2CCCn1ccnc1,18.7% (inactive)
12,COc1cc(-c2c(-c3ccccc3)c[nH]c2C(=O)NCCCO)c(OC)c2c1OCO2,102% (inactive)
13,C=C(C)Cn1c(SCC(=O)c2cccs2)nc2sc3c(c2c1=O)CCCC3,38.6% (inactive)
14,CNC1=C([N+](=O)[O-])C(c2ccc(OC)cc2)C(C#N)=C(c2ccc[nH]2)O1 (stereo not given),104% (inactive)
15,Cn1cc(-c2nc(-c3c[nH]c4c(Cl)nccc34)cs2)c2ccccc21,99.4% (inactive)
16,N/C(=N\c1nc2ccccc2s1)NC(=O)Nc1ccccc1,24.7% (inactive)
17,C#Cc1ccc(NC(=O)Cc2ccc(/C=C/C(=O)c3nccn3C)cc2)cc1,15.8% (inactive)
18,Cc1cc2c(C(C)C)c(O)c(O)c(/C=N/O)c2c(O)c1-c1c(C)cc2c(C(C)C)c(O)c(O)c(/C=N/O)c2c1O,23.2% (inactive)
19,O=C(Nc1ccc2[nH]ncc2c1)c1csc(Nc2ccccc2)n1,21% (inactive)
20,COC(=O)c1nc(-c2ccccc2)oc1S(=O)(=O)NCC(c1ccc(Cl)cc1)N1CCCCC1 (stereo not given),36.2% (inactive)
21,O=C(Nc1ccc(Oc2cccc(F)c2)c(Cl)c1)c1cnccn1,22.7% (inactive)
22,COc1ccc(Nc2nc(Nc3cc(C)[nH]n3)c3cc(OC)c(OC)cc3n2)cc1,-74.4% [20 µM] (active)
23,COC(=O)c1cc(-c2ccc(OC)c(OC)c2)[nH]c1N/N=C/c1c(Cl)cccc1Cl,21.3% (inactive)
24,CC(C)=CCC[C@](C)(O)C1CC[C@]2(C)[C@@H]1CC[C@@H]1[C@@]3(C)CC/C(=N\OCCC#N)C(C)(C)[C@@H]3CC[C@]12C (stereo not given in full),78.8% (inactive)
25,N#C/C(=C\c1cccc2cnccc12)N1N=NC2C=CC=CC21 (stereo not given),13.1% (inactive)
